Activity calls are given as the source filed them.
Experiments:
[1] = target: Albumin (Bos taurus) (UniProt P02769); assay: compounds binding labelled BSA control protein – biochemical, small-molecule microarray, Alexa647 label, 635/667 nm fluorescence, artefact control for SMM control protein annotation, profiling panel (AID 1118); conditions: BSA-A647 binding, fluorescence 635 nm, higher = more signal;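 note: score merges 667 nm emission intensity and signal-to-noise per printed compound spot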
[2] = probe aXIP binding to arrayed compounds – biochemical, NeuroSMM set, 635/667 nm fluorescence, primary screen (AID 1119); conditions: small-molecule microarray, higher = more signal, called active from +8 up or from −8 down;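 note: probe is the protein aXip251-270 applied at 1 µg/mL to compound-printed slides; binding of probe to printed compounds measured as 667 nm fluorescence plus signal to noise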
[3] = probe aNOTCH3 binding on compound microarray – biochemical, small-molecule microarray, 635/667 nm fluorescence, primary screen (AID 1120); conditions: higher = more signal;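 note: probe is a biotin-tagged antibody raised against NOTCH3 rather than NOTCH3 protein; score merges spot fluorescence near 667 nm with spot signal to noise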
[4] = probe aNOTCH2 binding on compound microarray – biochemical, small-molecule microarray, 635/667 nm fluorescence, primary screen (AID 1121); conditions: higher = more signal;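 note: score merges feature fluorescence read at 667 nm with its signal to noise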
[5] = target: Carbonic anhydrase 2 (Homo sapiens) (UniProt P00918); assay: compounds binding carbonic anhydrase 2 – biochemical, small-molecule microarray, Alexa647-labelled CAII, profiling panel (AID 1122); conditions: CAII-A647 binding fluorescence, higher = more signal
[6] = COS7 lysate on small-molecule microarray, probe aHis, 635 nm (AID 1123); conditions: COS7 cell lysate, fluorescence, higher = more signal;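 note: z-score combines 667nm fluorescence intensity with signal-to-noise per printed compound spot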
[7] = probe aLAP1 signal on lysate-treated microarray – cell lysate, small-molecule microarray, COS7 lysate, primary screen (AID 1124); conditions: probe aLAP1, fluorescence, higher = more signal;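 note: lysate comes from COS7 cells expressing LAP1 and is applied at 0.3 µg/mL; score merges spot fluorescence near 667 nm with signal-to-noise over triplicate slides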
[8] = system: Sam68 (KHDRBS1); assay: compounds binding KHDRBS1 protein – biochemical, small-molecule microarray, 635 nm fluorescence, primary screen (AID 1125); conditions: higher = more signal;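 note: score merges 667 nm channel intensity with signal to noise over triplicate slides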
[9] = system: Chordin-like protein 2 (CHRDL2); assay: compounds binding chordin-like 2 – biochemical, small-molecule microarray, 635 nm fluorescence, primary screen (AID 1126); conditions: fluorescence 635 nm, higher = more signal;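 note: printed compound slides probed with Chrdl2 protein at 4 µg/mL for 1 h at 4 C; score merges 667 nm emission intensity with signal to noise over three replicate slides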
[10] = target: Concanavalin-A (Canavalia ensiformis) (UniProt P02866); assay: compounds binding concanavalin A lectin – biochemical, small-molecule microarray, Alexa647 label, 635 nm, artefact control for SMM control protein annotation, primary screen (AID 1127); conditions: ConA-A647 binding fluorescence, higher = more signal;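 note: z combines 667 nm emission intensity with signal-to-noise across three replicate slides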
Sequence of Concanavalin-A (Canavalia ensiformis) (P02866 whole entry, looked up): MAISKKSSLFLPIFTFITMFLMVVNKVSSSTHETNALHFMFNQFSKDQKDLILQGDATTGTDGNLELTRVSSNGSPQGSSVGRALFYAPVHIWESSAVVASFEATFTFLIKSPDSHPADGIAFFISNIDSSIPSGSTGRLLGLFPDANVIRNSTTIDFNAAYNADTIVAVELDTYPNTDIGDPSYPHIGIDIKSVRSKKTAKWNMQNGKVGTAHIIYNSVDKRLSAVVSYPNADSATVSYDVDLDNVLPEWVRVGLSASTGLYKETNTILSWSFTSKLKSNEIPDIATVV

Sequence of Albumin (Bos taurus) (P02769 whole entry, looked up): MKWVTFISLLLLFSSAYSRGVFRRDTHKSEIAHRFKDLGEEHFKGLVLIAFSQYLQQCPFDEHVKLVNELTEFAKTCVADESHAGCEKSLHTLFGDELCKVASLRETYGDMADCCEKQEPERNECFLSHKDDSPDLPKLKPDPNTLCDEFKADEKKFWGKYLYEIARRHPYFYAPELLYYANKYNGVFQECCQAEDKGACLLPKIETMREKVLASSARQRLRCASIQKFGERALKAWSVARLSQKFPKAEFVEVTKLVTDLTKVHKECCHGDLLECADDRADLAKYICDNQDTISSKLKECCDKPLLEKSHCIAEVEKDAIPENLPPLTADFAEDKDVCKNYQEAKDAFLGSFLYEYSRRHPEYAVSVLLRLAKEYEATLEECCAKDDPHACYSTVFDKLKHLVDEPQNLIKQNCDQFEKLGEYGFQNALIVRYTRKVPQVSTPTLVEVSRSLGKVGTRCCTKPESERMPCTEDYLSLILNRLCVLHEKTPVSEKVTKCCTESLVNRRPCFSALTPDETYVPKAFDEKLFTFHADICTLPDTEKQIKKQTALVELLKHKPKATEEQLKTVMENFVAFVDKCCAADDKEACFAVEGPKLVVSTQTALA

SMILES | composite z-score [1] | composite Z-score [2] | composite z-score [3] | composite z-score [4] | composite z-score [5] | composite z-score [6] | composite z-score [7] | composite z-score [8] | composite z-score [9] | composite z-score [10]
CN1C(=O)C2C=CC(C(O)C(c3ccccc3)c3ccccc3)N(Nc3ccccc3)C2C1=O (stereo not given) | 0.959 | 0.462 (inactive) | 0.466 | 0.0018 | 0.453 | 2.72 | -0.167 | 1.31 | 0.106 | 1.16
COCCOC(=O)N1C(=O)[C@@]2(c3cc(C#CCCO)ccc31)[C@H](c1ccc(O)cc1)N1[C@H](c3ccccc3)[C@H](c3ccccc3)OC(=O)[C@H]1[C@@H]2C(=O)N1CCCCCCC1 | 0.0837 | 1.11 (inactive) | 0.489 | 0.0931 | 0.431 | 0.666 | 0.642 | 1.3 | 0.755 | 1.1
CC(=O)N1Cc2ccccc2C[C@@]2(N=C(c3ccc(OCCCO)cc3)O[C@H]2c2ccccc2)C1=O | -0.0471 | 0.0748 (inactive) | 0.22 | 0.139 | 0.709 | 3.18 | 1.24 | 1.3 | 0.611 | 1.17
COC(=O)[C@@]1(Cc2ccc(F)cc2)[C@H]2c3cc(C(=O)N4CCCC4)n(Cc4ccc(Cl)c(C(F)(F)F)c4)c3C[C@H]2CN1C(=O)c1ccccc1 | 1.02 | 0.267 (inactive) | 1.53 | 0.853 | 0.801 | 2.89 | 1.31 | 1.33 | -0.804 | 1.16
O=[N+]([O-])c1ccc(C[n+]2ccc(CCCO)cc2)o1 | 0.766 | -0.138 (inactive) | 0.277 | 0.0655 | 0.82 | 1.82 | 0.313 | 0.916 | 0.793 | 1.09
C=CCN1C(=O)[C@]2(COC(c3ccc(OCCCO)cc3)=N2)Cc2ccccc21 | 0.284 | -0.586 (inactive) | -0.0362 | -0.0583 | 0.627 | 2.78 | 1.11 | 0.487 | 0.0453 | 0.953
O=C1OCC=C[C@H]2OC34C=CCN(CCN5CCOCC5)C(=O)[C@H]3N(CCCCCCO)C(=O)[C@@H]4[C@@H]12 (stereo not given in full) | 0.509 | -1.05 (inactive) | 0.0208 | -0.104 | 0.688 | 3.1 | 0.55 | 0.274 | 0.158 | 0.0683
Cc1ccc(N2C(=O)c3ccccc3[C@](C)(C(=O)NCCN3CCOCC3)[C@@H]2c2ccc(CO)cc2)nc1 | -0.657 | -0.559 (inactive) | -0.279 | -0.14 | 0.494 | -0.0207 | 0.0322 | -1.39 | -0.494 | -0.828
CC(C)OC(=O)C1=CCC(c2cccc(Cl)c2)O1 (stereo not given) | 0.569 | 0.403 (inactive) | -0.36 | -0.169 | 0.848 | 2.72 | -0.157 | 0.649 | -1.72 | 0.417
C=C(CCCC)C(=O)CC[C@@H](OC(=O)c1ccccc1-c1ccccc1C(=O)O)c1ccc(CO)o1 | 0.26 | -0.27 (inactive) | 0.135 | -0.0028 | 0.549 | 0.413 | 0.941 | 1.18 | 0.593 | 0.786
CN(C)CCCN1C(=O)[C@@]2(c3ccc([N+](=O)[O-])cc3)CC(=O)N(C3CCCCC3)[C@@H]2c2ccc(CO)cc21 | -0.4 | 0.0831 (inactive) | -0.0665 | -0.0455 | -0.622 | -0.317 | -0.233 | -0.395 | -0.137 | 0.209
CC(C)[C@H]1COC(=O)N1C(=O)[C@H]1[C@@H](c2ccccc2)N(c2ccccc2)O[C@@H]1C | 0.15 | 1.77 (inactive) | 0.0893 | -0.125 | -0.004 | 0.409 | -0.066 | 0.618 | 0.827 | 0.609
CCN(CC)c1ccc(N2CC=CC34O[C@@H]5/C=C\CCC(C)OC(=O)C5[C@H]3C(=O)N(CCCCCCO)[C@@H]4C2=O)cc1 (stereo not given in full) | 0.362 | 0.184 (inactive) | -0.204 | -0.224 | 0.548 | -0.039 | -0.458 | -0.264 | -0.143 | -0.285
CC(C)[Si]1(C(C)C)O[C@@H](c2ccccc2)c2cc(-c3ccc(-c4ccc(Cl)c(Cl)c4)o3)nc(CCc3ccccc3)c21 | -1.24 | 0.0953 (inactive) | -0.226 | -0.148 | 0.287 | 0.143 | 0.312 | -0.141 | -1.59 | -1.04
Cc1ccc(S[C@]2(C(=O)NCc3ccccc3)CC(=O)N(Cc3cc(C(F)(F)F)cc(C(F)(F)F)c3)[C@@H]2c2ccc(CO)cc2)cc1 | 0.737 | 0.3 (inactive) | -0.128 | -0.208 | 0.433 | 1.03 | 1.28 | -1.01 | -0.568 | -0.856
CN(C)CCCCCCNC(=O)[C@@H]1C[C@@H]2C(=O)NCC(=O)N2[C@@H]1c1cccc(OCCO)c1 | -0.615 | 1.04 (inactive) | 0.113 | -0.0519 | 0.63 | 2.54 | 0.212 | 1.3 | 1.35 | 1.22
CC(C)C[C@@H]1NC(=O)[C@@H]2C[C@H](C(=O)NCCCCN(C)C)[C@H](c3ccc(O)cc3)N2C1=O | -0.0836 | 0.0699 (inactive) | -0.236 | -0.124 | 0.335 | 0.732 | 0.148 | 0.225 | -0.631 | -0.0663

SMILES | composite z-score [1] | composite Z-score [2] | composite z-score [3] | composite z-score [4] | composite z-score [5] | composite z-score [6] | composite z-score [7] | composite z-score [8] | composite z-score [9] | composite z-score [10]
COCCOC(=O)N1C(=O)[C@@]2(c3cc(C#CCC(C(=O)OC)C(=O)OC)ccc31)[C@H](c1ccccc1OCCO)N1[C@H](c3ccccc3)[C@H](c3ccccc3)OC(=O)[C@H]1[C@@H]2C(=O)Nc1nc2ccccc2s1 | 0.757 | 0.794 (inactive) | 0.261 | -0.0048 | 0.324 | 1.93 | 1.47 | 1.31 | 0.554 | 1.12
CCCCC(=O)N(Cc1ccccc1F)[C@@H]1CC(C(=O)NCCO)=C[C@H](Oc2c(I)cc(CO)cc2OC)[C@H]1O | -0.823 | -0.685 (inactive) | 0.201 | -0.0128 | 0.521 | 1.54 | 0.44 | 1.3 | 1.5 | 1.19
C=C(COC)C(=O)CC[C@@H](OC(=O)c1ccccc1-c1ccccc1C(=O)O)c1ccc(CO)o1 | -0.651 | 0.082 (inactive) | -0.154 | -0.0817 | 0.309 | 1.77 | 0.447 | 0.504 | 1.24 | 0.865
COCCOC(=O)N1C(=O)[C@@]2(c3cc(C#Cc4ccc(OC)cc4)ccc31)[C@H](c1ccc(OCCO)cc1)N1[C@H](c3ccccc3)[C@H](c3ccccc3)OC(=O)[C@H]1[C@@H]2C(=O)N1CCc2cc(OC)c(OC)cc2C1 | -0.536 | 0.343 (inactive) | 0.0194 | -0.0907 | 0.228 | 0.875 | 0.556 | 1.17 | 0.599 | 0.843
O=C1OCC=C[C@H]2OC34C=CCN(Cc5ccccc5)C(=O)[C@H]3N(CCCO)C(=O)[C@@H]4[C@@H]12 (stereo not given in full) | 0.792 | 2.97 (inactive) | 0.577 | 0.0753 | 0.786 | 3.07 | 1.08 | 0.89 | -0.888 | 0.226
C=CCCN(CC#C[C@H]1Oc2ccccc2S(=O)(=O)N2CCC[C@@H]12)S(=O)(=O)c1ccc(C)cc1 | 0.0985 | 0.671 (inactive) | 0.0311 | -0.102 | 0.208 | 0.273 | 0.758 | 0.215 | 0.607 | -0.464
COC(=O)[C@@]1(Cc2ccc(OC)cc2)[C@H]2c3cc(C(=O)N4CCCC4)n(C[C@H](O)CO)c3C[C@H]2CN1C(=O)c1ccccc1 | 0.947 | 0.509 (inactive) | 0.0824 | 0.0817 | 0.869 | 1.62 | 0.226 | -0.0743 | -0.229 | 0.556
CCOC(=O)C[C@H]1[C@H](OC(=O)c2ccc(C(=O)c3ccccc3)cc2)[C@@H](NC(=O)c2ccc3ccccc3n2)c2cc(OCCCO)ccc2N1C(=O)c1ccc2ccccc2n1 | 0.802 | 0.525 (inactive) | 0.16 | -0.101 | 0.245 | 0.847 | 0.808 | 0.616 | -0.0787 | 0.564
C=C(C)[C@@H]1CC=C(C(O)C2C=CC3C(=O)N(Cc4ccccc4)C(=O)C3N2n2cnnc2)CC1 (stereo not given in full) | 0.936 | -0.619 (inactive) | 0.0297 | -0.0907 | 0.751 | 0.341 | -0.24 | -0.0341 | -0.918 | 0.317
CC1CC/C=C\[C@H]2OC34C=CCN(c5ccc6ccccc6c5)C(=O)[C@H]3N(CCCCCO)C(=O)[C@@H]4C2C(=O)O1 (stereo not given in full) | -0.158 | 0.322 (inactive) | -0.372 | -0.0941 | -0.622 | -0.357 | -0.615 | -1.95 | -1.25 | -1.23
[N-]=[N+]=Nc1ccccc1[C@@H]1OC(c2ccc(OCCCO)cc2)=N[C@]1(CCS(=O)(=O)c1ccccc1)C(=O)O | 0.829 | 0.834 (inactive) | 0.416 | -0.0323 | 0.683 | 1.61 | -0.252 | 1.31 | 0.012 | 1.15
C=CCOC(=O)[C@@H]1[C@H]2C(=O)O[C@H](c3ccccc3)[C@H](c3ccccc3)N2[C@H](c2ccc(OCCOC(=O)[C@H]3C[C@H]4C(=O)N[C@@H](CCCC[N+](C)(C)C)C(=O)N4[C@H]3c3cccc(OCCO)c3)cc2)[C@@]12C(=O)Nc1ccc(I)cc12 | -0.707 | 0.629 (inactive) | -0.0647 | -0.142 | 0.465 | 0.93 | 0.341 | 1.19 | 1.19 | 1.1
CCN(CC)c1ccc(N2CC=CC34O[C@@H]5/C=C\CCCOC(=O)C5[C@H]3C(=O)N(CCCO)[C@@H]4C2=O)cc1 (stereo not given in full) | -1.05 | 0.895 (inactive) | -0.373 | -0.104 | 0.935 | 3.01 | 2.3 | 0.244 | -1.83 | -0.77
O=C(CS)NCCCCCCNC(=O)[C@H]1C[C@H]2C(=O)N3CCC[C@H]3C(=O)N2[C@H]1c1ccc(O)cc1 | 0.11 | 0.131 (inactive) | 0.298 | -0.147 | 0.389 | -0.125 | -0.0269 | 0.557 | 0.257 | 0.853
C#C[C@H]1Oc2ccccc2S(=O)(=O)N2CCC[C@@H]12 | -1.3 | -0.0662 (inactive) | 0.0026 | -0.0548 | -0.156 | -0.117 | 0.0504 | -0.399 | 0.839 | -1.55
O=c1cccc(-c2ccc3ccccc3c2)o1 | -1.67 | 0.19 (inactive) | -0.0766 | -0.115 | -0.263 | -0.332 | -0.341 | -0.591 | 0.387 | -0.544

Reference: PubChem BioAssay
